Data from PubChem BioAssay (EPA / NIEHS).
Calls of active or inactive are those of the source. Rule for the calls: active = hit-call score of the fitted dose curve at least 0.9, where 1 is the maximum; inactive = score below 0.9.

How the values were obtained:
[1] = ATG_GLI_CIS: Attagene CIS-FACTORIAL HepG2 Assay for human Zinc Finger Protein GLI1 (AID 2282945); settings: HepG2, Attagene cis-factorial reporter mRNA, GLI element; actives raise or lower the signal
Outline: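 Bidirectional curve fits relative to DMSO, using reporter mRNA levels from RT-PCR plus capillary electrophoresis. Cells were HepG2 transiently carrying cis-regulated reporter constructs, harvested 24 h after dosing.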

[2] = target: Bile acid receptor (Homo sapiens) (UniProt Q96RI1); assay: ATG_IR1_CIS: Attagene CIS-FACTORIAL HepG2 Assay for human Nuclear Receptor Subfamily 1 Group H Member 4 (NR1H4), IR1 submotif (AID 2282946); settings: IR1 reporter transcription, actives raise or lower the signal
Bile acid receptor (Homo sapiens), sequence (Q96RI1 whole entry, looked up, the tested form may be a part): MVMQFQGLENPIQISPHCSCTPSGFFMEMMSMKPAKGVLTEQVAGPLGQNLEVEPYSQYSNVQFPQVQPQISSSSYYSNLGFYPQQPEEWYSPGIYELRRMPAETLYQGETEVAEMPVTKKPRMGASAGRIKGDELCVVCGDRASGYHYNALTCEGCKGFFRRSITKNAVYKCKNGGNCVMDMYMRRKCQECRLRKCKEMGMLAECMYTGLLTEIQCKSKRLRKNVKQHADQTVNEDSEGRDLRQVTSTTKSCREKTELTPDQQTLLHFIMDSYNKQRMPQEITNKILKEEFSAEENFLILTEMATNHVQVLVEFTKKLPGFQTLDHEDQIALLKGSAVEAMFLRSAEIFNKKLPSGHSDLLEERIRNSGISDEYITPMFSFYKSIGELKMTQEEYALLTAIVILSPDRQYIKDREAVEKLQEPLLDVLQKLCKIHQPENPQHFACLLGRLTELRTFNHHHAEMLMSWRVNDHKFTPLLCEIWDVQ
Outline: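 Cells (human HepG2) carry transiently transfected cis-promoter reporter transcription units. Compounds are incubated 24 h, total RNA is reverse-transcribed and amplified, and labelled fragments are resolved by capillary electrophoresis. Curves use DMSO as baseline.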

[3] = ATG_GRE_CIS: Attagene CIS-FACTORIAL HepG2 Assay for human Glucocorticoid Response Elements (GRE) (AID 2282947); settings: HepG2 GRE cis-reporter, Attagene multiplex mRNA; actives raise or lower the signal
Outline: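 Transient MRTU transfection of human HepG2 liver cells; cis-regulated reporters report endogenous factors. 24 h dosing → RNA isolation → RT-PCR → 6-FAM primer extension → HpaI cut → CE fragment analysis. Bidirectional fit, DMSO negative control.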

[4] = ATG_ISRE_CIS: Attagene CIS-FACTORIAL HepG2 Assay for human Interferon Regulatory Factor 1 (IRF1) binding to an Interferon-Stimulated Response Element (ISRE) (AID 2282948); settings: HepG2 ISRE cis-reporter (Attagene), mRNA transcription readout; actives raise or lower the signal
Outline: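 Cell-based cis-reporter assay; HepG2; 24 h exposure; reporter mRNA by RT-PCR plus capillary electrophoresis fluorescence; activity in either direction scored relative to DMSO.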

[5] = ATG_M_32_CIS: Attagene CIS-FACTORIAL HepG2 Assay for M32 Transcription Factor (Internal Marker) (AID 2282949); settings: HepG2 Attagene cis-factorial M32 reporter, mRNA; actives raise or lower the signal;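 note: background control marker of the multiplexed CIS panel rather than a real target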
Outline: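 Fluorescent capillary electrophoresis peaks of HpaI-digested, FAM-labelled RT-PCR reporter products give the signal. Source: transiently transfected human liver HepG2 cells, 24 h after chemical dosing; bidirectional fitting against DMSO.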

[6] = ATG_M_06_CIS: Attagene CIS-FACTORIAL HepG2 Assay for M06 Transcription Factor (Internal Marker) (AID 2282950); settings: HepG2 Attagene CIS-FACTORIAL M06 internal marker reporter; actives raise or lower the signal
Outline: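 Fluorescence-labelled RT-PCR products from cis-promoter reporter units, cut with HpaI and resolved by capillary electrophoresis, give the signal. Cells are human HepG2, dosed for 24 h. Serves as background control, fitted relative to DMSO.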

[7] = target: Hypoxia-inducible factor 1-alpha (Homo sapiens) (UniProt Q16665); assay: ATG_HIF1a_CIS: Attagene CIS-FACTORIAL HepG2 Assay for human Hypoxia Inducible Factor 1 (HIF1A) (AID 2282951); settings: HepG2 Attagene cis-factorial HIF1a reporter transcription; actives raise or lower the signal
Hypoxia-inducible factor 1-alpha (Homo sapiens), sequence (Q16665 whole entry, looked up): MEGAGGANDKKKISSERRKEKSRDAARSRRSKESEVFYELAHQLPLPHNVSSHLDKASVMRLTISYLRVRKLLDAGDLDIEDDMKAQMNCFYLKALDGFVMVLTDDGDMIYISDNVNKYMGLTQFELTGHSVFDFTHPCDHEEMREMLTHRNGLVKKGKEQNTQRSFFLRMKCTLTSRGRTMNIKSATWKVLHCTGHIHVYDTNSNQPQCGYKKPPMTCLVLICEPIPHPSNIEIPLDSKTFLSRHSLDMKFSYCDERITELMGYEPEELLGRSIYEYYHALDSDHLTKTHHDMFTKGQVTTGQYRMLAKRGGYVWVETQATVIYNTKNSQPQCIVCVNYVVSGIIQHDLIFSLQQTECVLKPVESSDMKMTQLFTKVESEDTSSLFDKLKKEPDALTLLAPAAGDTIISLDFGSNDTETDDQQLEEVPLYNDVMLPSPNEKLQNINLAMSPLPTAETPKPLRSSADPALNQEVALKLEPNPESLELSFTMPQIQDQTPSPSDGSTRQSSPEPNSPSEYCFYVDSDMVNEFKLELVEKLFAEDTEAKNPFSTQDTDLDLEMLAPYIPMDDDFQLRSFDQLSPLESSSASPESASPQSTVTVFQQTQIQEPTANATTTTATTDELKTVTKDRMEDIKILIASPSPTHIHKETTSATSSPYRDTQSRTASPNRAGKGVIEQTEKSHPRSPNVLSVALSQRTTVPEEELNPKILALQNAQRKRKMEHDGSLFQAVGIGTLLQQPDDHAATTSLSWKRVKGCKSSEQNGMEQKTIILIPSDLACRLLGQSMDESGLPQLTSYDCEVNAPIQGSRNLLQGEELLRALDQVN
Outline: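 In this multiplexed cell assay, HepG2 cells bearing transfected cis reporters are dosed for 24 h and reporter mRNA is read by RT-PCR plus capillary electrophoresis; signal increases and decreases are both scored against DMSO.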

[8] = target: Hepatocyte nuclear factor 6 (Homo sapiens) (UniProt Q9UBC0); assay: ATG_HNF6_CIS: Attagene CIS-FACTORIAL HepG2 Assay for human Hepatocyte Nuclear Factor 6 (HNF6) (AID 2282952); settings: HepG2 Attagene cis-factorial HNF6 reporter transcription; actives raise or lower the signal
Hepatocyte nuclear factor 6 (Homo sapiens), sequence (Q9UBC0 whole entry, looked up): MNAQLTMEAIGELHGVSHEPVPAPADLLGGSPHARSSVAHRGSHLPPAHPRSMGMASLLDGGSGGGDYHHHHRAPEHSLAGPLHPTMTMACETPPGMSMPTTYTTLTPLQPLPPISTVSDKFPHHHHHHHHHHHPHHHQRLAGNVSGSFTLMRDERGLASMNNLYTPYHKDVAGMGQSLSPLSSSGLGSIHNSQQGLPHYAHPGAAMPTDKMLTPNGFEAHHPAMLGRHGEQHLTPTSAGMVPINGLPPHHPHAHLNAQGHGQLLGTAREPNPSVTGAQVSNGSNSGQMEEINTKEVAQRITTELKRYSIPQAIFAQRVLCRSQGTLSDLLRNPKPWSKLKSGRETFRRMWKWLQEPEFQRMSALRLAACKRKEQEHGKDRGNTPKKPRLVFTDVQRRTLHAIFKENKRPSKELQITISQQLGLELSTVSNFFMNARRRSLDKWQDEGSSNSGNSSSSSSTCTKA
Outline: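 Multiplexed mRNA reporter assay in transfected HepG2; 24 h dosing; RT-PCR plus capillary electrophoresis fluorescence; DMSO-referenced bidirectional curve fitting.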

[9] = target: Heat shock factor protein 1 (Homo sapiens) (UniProt Q00613); assay: ATG_HSE_CIS: Attagene CIS-FACTORIAL HepG2 Assay for human Heat Shock Transcription Factor 1 (HSE) (AID 2282953); settings: HepG2 HSE cis-reporter, Attagene RNA transcription; actives raise or lower the signal
Heat shock factor protein 1 (Homo sapiens), sequence (Q00613 whole entry, looked up): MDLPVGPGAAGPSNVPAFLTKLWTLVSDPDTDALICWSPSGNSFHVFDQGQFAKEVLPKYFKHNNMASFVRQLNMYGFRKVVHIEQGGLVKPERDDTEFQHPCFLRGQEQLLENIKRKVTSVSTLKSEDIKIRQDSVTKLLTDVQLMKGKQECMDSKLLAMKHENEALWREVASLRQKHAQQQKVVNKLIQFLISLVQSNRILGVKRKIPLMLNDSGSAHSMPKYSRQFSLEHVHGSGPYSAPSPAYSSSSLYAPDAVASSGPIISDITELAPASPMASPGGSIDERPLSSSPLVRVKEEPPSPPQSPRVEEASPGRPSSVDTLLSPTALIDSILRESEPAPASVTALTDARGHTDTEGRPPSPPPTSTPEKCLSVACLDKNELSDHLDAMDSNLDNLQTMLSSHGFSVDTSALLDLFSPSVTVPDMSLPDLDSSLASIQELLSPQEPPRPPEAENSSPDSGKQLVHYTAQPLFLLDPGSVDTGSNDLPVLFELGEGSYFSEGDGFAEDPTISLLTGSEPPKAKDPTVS
Outline: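 After a 24 h incubation with test chemical, transfected HepG2 cells were harvested for RNA; reporter transcripts were measured by RT-PCR and capillary electrophoresis. Values reflect gain or loss of signal relative to DMSO.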

[10] = ATG_MRE_CIS: Attagene CIS-FACTORIAL HepG2 Assay for human Metal Responsive Element (MRE) (AID 2282954); settings: HepG2 MRE cis-reporter transcription, Attagene multiplex; actives raise or lower the signal
Outline: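 Transient MRTU transfection of HepG2 (FuGene 6); 24 h dosing; total RNA → oligo(dT) RT, PCR, 6-FAM primer extension, HpaI cut, CE. Bidirectional fit vs DMSO.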

[11] = ATG_PBREM_CIS: Attagene CIS-FACTORIAL HepG2 Assay for human Phenobarbital-responsive Enhancer Module (PBREM) (AID 2282955); settings: HepG2 PBREM cis-reporter, Attagene multiplexed transcription; actives raise or lower the signal
Outline: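 After a 24 h incubation with test chemical, transfected HepG2 cells yield total RNA; reporter-specific RT-PCR products are fluorescently labelled, HpaI-digested and resolved by capillary electrophoresis against ROX size standards.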

[12] = target: Paired box protein Pax-6 (Homo sapiens) (UniProt P26367); assay: ATG_Pax6_CIS: Attagene CIS-FACTORIAL HepG2 Assay for human Paired Box 6 (PAX6) (AID 2282956); settings: HepG2 CIS-FACTORIAL PAX6 reporter transcription, RNA readout; actives raise or lower the signal
Paired box protein Pax-6 (Homo sapiens), sequence (P26367 whole entry, looked up): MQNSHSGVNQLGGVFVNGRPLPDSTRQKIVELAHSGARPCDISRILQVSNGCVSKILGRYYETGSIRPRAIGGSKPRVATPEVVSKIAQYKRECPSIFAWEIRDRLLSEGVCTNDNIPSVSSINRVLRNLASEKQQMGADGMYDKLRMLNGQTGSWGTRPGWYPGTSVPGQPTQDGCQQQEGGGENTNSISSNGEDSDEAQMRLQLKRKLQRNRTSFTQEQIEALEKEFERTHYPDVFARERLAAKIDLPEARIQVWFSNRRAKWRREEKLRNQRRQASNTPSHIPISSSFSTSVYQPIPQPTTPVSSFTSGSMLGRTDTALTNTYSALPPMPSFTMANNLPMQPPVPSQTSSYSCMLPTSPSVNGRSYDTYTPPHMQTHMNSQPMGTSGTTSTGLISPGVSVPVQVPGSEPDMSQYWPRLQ
Outline: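 Multiplexed cis-reporter HepG2 system; 24 h treatment; reporter mRNA read by RT-PCR/CE fluorescence; bidirectional fit vs DMSO.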

[13] = ATG_PXRE_CIS: Attagene CIS-FACTORIAL HepG2 Assay for human Pregnane X Receptor Element (PXRE) (AID 2282957); settings: HepG2 Attagene CIS-FACTORIAL PXRE reporter, mRNA; actives raise or lower the signal
Outline: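 Cells: HepG2, transiently transfected reporter units under cis promoter control. Exposure: 24 h. Detection: reporter mRNA via RT-PCR/CE fluorescence; bidirectional fitting, DMSO-referenced.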

[14] = ATG_RORE_CIS: Attagene CIS-FACTORIAL HepG2 Assay for human RAR-related Orphan Receptor Element (RORE) (AID 2282959); settings: HepG2 Attagene cis-factorial RORE reporter, mRNA; actives raise or lower the signal
Outline: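 Fluorescence intensity of reporter-specific cDNA fragments, separated by capillary electrophoresis, gives the signal. Source: HepG2 liver cells transiently transfected with cis-element reporters and exposed 24 h; DMSO-normalized bidirectional fit.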

[15] = ATG_Sox_CIS: Attagene CIS-FACTORIAL HepG2 Assay for human SRY-box transcription factor (SOX) (AID 2282960); settings: HepG2 Attagene cis-factorial SOX reporter, mRNA; actives raise or lower the signal
Outline: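 After 24 h of chemical treatment, transfected HepG2 reporter cells are lysed for total RNA. Transcript levels come from RT-PCR with labelled primer extension and capillary electrophoresis, analysed bidirectionally versus DMSO.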

[16] = target: Transcription factor Sp1 (Homo sapiens) (UniProt P08047); assay: ATG_Sp1_CIS: Attagene CIS-FACTORIAL HepG2 Assay for human Specificity Protein 1 (Sp1) (AID 2282961); settings: HepG2 Sp1 cis-reporter transcription, actives raise or lower the signal
Transcription factor Sp1 (Homo sapiens), sequence (P08047 whole entry, looked up): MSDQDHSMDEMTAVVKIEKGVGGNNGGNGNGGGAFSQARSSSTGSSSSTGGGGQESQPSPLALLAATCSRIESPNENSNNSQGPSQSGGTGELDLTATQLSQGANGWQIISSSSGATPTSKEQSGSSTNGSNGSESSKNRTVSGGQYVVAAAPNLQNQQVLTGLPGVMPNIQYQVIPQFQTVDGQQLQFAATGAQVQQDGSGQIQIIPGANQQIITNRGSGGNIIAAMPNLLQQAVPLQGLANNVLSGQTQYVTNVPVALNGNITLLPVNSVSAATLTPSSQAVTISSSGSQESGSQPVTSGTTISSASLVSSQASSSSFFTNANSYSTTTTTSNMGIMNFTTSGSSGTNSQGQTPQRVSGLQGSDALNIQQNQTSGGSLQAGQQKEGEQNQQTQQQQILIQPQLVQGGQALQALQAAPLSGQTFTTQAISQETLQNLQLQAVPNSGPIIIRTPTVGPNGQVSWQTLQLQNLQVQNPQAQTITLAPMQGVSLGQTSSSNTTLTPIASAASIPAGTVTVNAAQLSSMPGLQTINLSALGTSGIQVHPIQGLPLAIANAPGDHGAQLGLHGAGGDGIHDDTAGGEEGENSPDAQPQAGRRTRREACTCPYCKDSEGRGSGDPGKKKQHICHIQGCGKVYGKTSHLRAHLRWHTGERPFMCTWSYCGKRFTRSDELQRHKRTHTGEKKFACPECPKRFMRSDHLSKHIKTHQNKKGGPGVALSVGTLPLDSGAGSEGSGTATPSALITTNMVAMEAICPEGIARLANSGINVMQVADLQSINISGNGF
Outline: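 Sp1-driven reporter mRNA, read as capillary electrophoresis fluorescence after RT-PCR, in transiently transfected HepG2 cells dosed for 24 h; signal change in either direction relative to DMSO.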

[17] = ATG_SREBP_CIS: Attagene CIS-FACTORIAL HepG2 Assay for human Sterol Regulatory Element Binding (SREBP) (AID 2282962); settings: HepG2 Attagene cis-factorial SREBP reporter, mRNA; actives raise or lower the signal
Outline: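 mRNA induction of transfected cis-promoter reporters in HepG2 cells, 24 h post-dose. Detection: RT-PCR with 6-FAM-labelled products, HpaI digest, capillary electrophoresis. DMSO served as negative control and baseline.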

[18] = target: Signal transducer and activator of transcription 3 (Homo sapiens) (UniProt P40763); assay: ATG_STAT3_CIS: Attagene CIS-FACTORIAL HepG2 Assay for human Signal Transducer and Activator of Transcription 3 (STAT3) (AID 2282963); settings: HepG2, Attagene cis-factorial STAT3 reporter transcription; actives raise or lower the signal
Signal transducer and activator of transcription 3 (Homo sapiens), sequence (P40763 whole entry, looked up): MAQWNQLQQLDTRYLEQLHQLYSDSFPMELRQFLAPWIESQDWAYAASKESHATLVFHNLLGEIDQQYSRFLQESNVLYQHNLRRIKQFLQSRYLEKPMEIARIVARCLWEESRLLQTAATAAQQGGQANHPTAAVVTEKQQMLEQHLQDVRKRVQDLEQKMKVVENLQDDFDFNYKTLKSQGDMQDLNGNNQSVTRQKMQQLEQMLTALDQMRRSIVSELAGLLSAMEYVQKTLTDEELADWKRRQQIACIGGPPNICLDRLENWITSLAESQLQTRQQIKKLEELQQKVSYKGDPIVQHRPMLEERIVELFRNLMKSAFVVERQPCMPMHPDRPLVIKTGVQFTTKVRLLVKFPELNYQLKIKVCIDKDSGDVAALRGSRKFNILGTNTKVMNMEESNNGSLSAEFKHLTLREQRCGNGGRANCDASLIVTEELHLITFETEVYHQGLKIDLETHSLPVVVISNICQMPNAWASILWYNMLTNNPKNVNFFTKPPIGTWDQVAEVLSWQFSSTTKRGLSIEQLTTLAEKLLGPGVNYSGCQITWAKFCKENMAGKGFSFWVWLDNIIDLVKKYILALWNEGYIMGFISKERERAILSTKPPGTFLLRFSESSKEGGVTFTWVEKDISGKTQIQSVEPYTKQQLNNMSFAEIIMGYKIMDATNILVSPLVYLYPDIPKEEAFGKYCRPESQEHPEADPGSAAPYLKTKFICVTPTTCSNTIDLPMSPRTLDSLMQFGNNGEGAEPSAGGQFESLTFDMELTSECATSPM
Outline: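 Endogenous STAT3-responsive cis-element activity was read in transiently transfected HepG2 cells after 24 h treatment. Reporter transcripts were quantified via RT-PCR and capillary electrophoresis, with DMSO as negative control and bidirectional curve fitting.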

[19] = ATG_TA_CIS: Attagene CIS-FACTORIAL HepG2 Assay for human TA Basal Promoter (AID 2282964); settings: HepG2 Attagene CIS-factorial TA basal promoter reporter; actives raise or lower the signal
Outline: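 Multiplexed mRNA reporter assay, HepG2, 24 h. Reporter cDNA amplified, 6-FAM primer-extended, HpaI-cut, CE-sized; DMSO = negative control and baseline.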

[20] = ATG_PPRE_CIS: Attagene CIS-FACTORIAL HepG2 Assay for human Peroxisome Proliferator-activated Response Element (PPRE) (AID 2282958); settings: HepG2 PPRE cis-element reporter, Attagene transcription factor profiling; actives raise or lower the signal
Outline: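 Multiplexed reporter transcription units under cis-regulatory promoters were transfected into HepG2 cells to capture endogenous factor activity. A 24 h incubation preceded RNA isolation and fluorescent RT-PCR fragment analysis.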

Measured: AC50

CC(C)OB(OC(C)C)OC(C)C
not listed: [20]
inactive: all other assays above

CCCCOCC(C)OCC(C)O (stereo unspecified)
not listed: [3] | [8] | [16]
inactive: all other assays above

C=C1CC[C@H]2O[C@]2(C)CC[C@@H]2[C@@H]1CC2(C)C
not listed: [8] | [15]
inactive: all other assays above

CCOc1ccc(NC(C)=O)cc1
not listed: [7] | [11] | [14] | [16] | [20]
inactive: all other assays above

c1ccc2c(c1)-c1ccc3ccc4cccc5cc-2c1c3c45
active: [13] 1.02 µM
not listed: [7] | [14]
inactive: all other assays above

CCC(C)(CCCC(C)C)OC(C)=O (stereo unspecified)
not listed: [6] | [8]
inactive: all other assays above

CC(C)(C)c1cc(CCC(=O)OCCSCCOC(=O)CCc2cc(C(C)(C)C)c(O)c(C(C)(C)C)c2)cc(C(C)(C)C)c1O
not listed: [7] | [10]
inactive: all other assays above

O=S1(=O)CC(Cl)(Cl)C(Cl)(Cl)C1
active: [2] 5.49 µM | [4] 1.37 µM | [10] 6.29 µM | [12] 5.97 µM
not listed: [7] | [11] | [14] | [15] | [16]
inactive: all other assays above

C=C/C(C)=C/C/C=C(\C)CCC=C(C)C
active: [13] 3.8 µM
not listed: [10] | [14]
inactive: all other assays above

CCCCC/C=C\C=C\C(=O)OCC
inactive: [3] | [5] | [6] | [8] | [14] | [17] | [18] | [19]
active: [1] 64 µM | [2] 79.6 µM | [4] 56.3 µM | [7] 78.5 µM | [9] 46.7 µM | [10] 55.1 µM | [12] 62.9 µM | [13] 1.51 µM | [20] 4.97 µM | [15] 28.4 µM | [16] 28.7 µM

CCCCCCC(O)CCOC(C)=O (stereo unspecified)
active: [13] 18.6 µM
not listed: [3] | [11] | [19]
inactive: all other assays above

NC(=O)c1cccnc1
active: [13] 32.3 µM
inactive: all other assays above

CCCc1ccc(O)cc1
not listed: [8] | [15]
inactive: all other assays above

C[C@H](CCC(=O)O)[C@H]1CC[C@H]2[C@@H]3CC[C@@H]4C[C@H](O)CC[C@]4(C)[C@H]3CC[C@]12C
active: [4] 27.4 µM | [8] 146 µM | [9] 25.6 µM | [10] 26.4 µM | [12] 27.5 µM | [13] 3.75 µM | [16] 168 µM | [19] 25.3 µM
not listed: [6] | [7]
inactive: all other assays above

CCCCCC1CCC(=O)O1 (stereo unspecified)
not listed: [10] | [11]
inactive: all other assays above
